Values without a mark were called inactive. Records with an inconclusive call do not appear. Entries that show only a call come without a potency. Activity calls are given as the source filed them. Unless noted, calls come from the whole dose curve.
What was measured:
[1] = Nuclear factor erythroid 2-related factor 2/antioxidant responsive element (Nrf2/ARE) small molecule agonists: luciferase reporter gene qHTS assay in human keratinocytes (AID 1919969); note: nearly all actives have a fitted effect of over 35% in size; note: potency is the fitted concentration of half-maximal effect
[2] = target: Gonadotropin-releasing hormone receptor (Homo sapiens) (UniProt P30968); assay: Human gonadotropin-releasing hormone receptor (GnRHR) small molecule agonists, calcium flux assay in GnRHR-HEK293 cells (AID 1920063); note: nearly all actives have a fitted effect of over 35% in size
Summary of the method: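 HEK293 cells stably expressing human GnRHR were dye-loaded for 1 h at 37 C. Compound was added in agonist mode and fluorescence (Ex/Em 480/540) recorded kinetically for 3 min. Fifteen concentrations, triplicates.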

[3] = target: KiSS-1 receptor (Homo sapiens) (UniProt Q969F8); assay: Human kisspeptin (KISS1R) small molecule agonists, calcium flux assay in KISS1R-HEK293 cells (AID 1920064; active = well fitted activation curve with a large enough effect in the repeat runs)
Summary of the method: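 HEK293 cells stably expressing human KISS1R were loaded with calcium dye for 1 h at 37 C, then given compound; fluorescence (Ex/Em 480/540) was read kinetically for 3 min. Fifteen concentrations, triplicate.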

[4] = G protein-coupled receptor (GPCR) small molecule agonists, calcium flux assay: HEK293 wild type cell line counter screen (AID 1920065)
Summary of the method: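 Wild-type HEK293 cells plated 18 h, loaded with calcium dye 1 h at 37 C, then compounds added in agonist mode (ATP as positive control). Kinetic fluorescence Ex/Em 480/540 recorded 3 min at 1 sec intervals; 15 concentrations, triplicate.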

[5] = p53 small molecule agonists, cell-based qHTS assay with human liver microsomes (AID 1963577);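 note: p53 response element beta-lactamase reporter cells with liver microsomes plus NADPH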
Summary of the method: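 p53RE-bla cells; 5 h settle, 37 C/5% CO2; cpd + HLM 0.5 mg/mL + NADPH 0.5 mg/mL (final); 16 h 37 C; LiveBLAzer 2 h RT dark; fluorescence readout.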

[6] = p53 small molecule agonists, cell-based qHTS assay with rat liver microsomes (AID 1963578)
Summary of the method: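 Rat liver microsome activation: microsomes 0.5 mg/mL, NADPH 0.5 mg/mL final; p53RE-bla cells, 16 h 37 C; LiveBLAzer readout, 2 h RT dark.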

[7] = p53 small molecule agonists, cell-based qHTS assay with human liver microsomes: qHTS cell viability counter screen (AID 1963579); note: nearly all actives have a fitted effect of over 45% in size
Summary of the method: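 Luminescent CellTiter-Glo read-out, 30 min at room temperature, gauged cytotoxicity in p53RE-bla cells exposed 16 h at 37 C to DMSO-dissolved compounds with metabolic activation by human liver microsomes and NADPH, each 0.5 mg/mL final.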

[8] = p53 small molecule agonists, cell-based qHTS assay with rat liver microsomes: qHTS cell viability counter screen (AID 1963580); note: nearly all actives have a fitted effect of over 45% in size
Summary of the method: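 HCT-116 p53RE-bla, 4,000 cells/well, 5 h pre-incubation; cpd + rat liver microsomes 0.5 mg/mL + NADPH 0.5 mg/mL (final); 16 h, 37 C; CellTiter-Glo, 30 min RT; luminescence.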

[9] = p53 small molecule agonists, cell-based qHTS assay: qHTS cell viability counter screen (AID 1963581); note: nearly all actives have a fitted effect of over 45% in size
Summary of the method: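 p53RE-bla HCT-116 cells, compounds added 5 h after plating and incubated 16 h at 37 C. Cytotoxicity measured in the same wells as intracellular ATP by CellTiter-Glo luminescence after 30 min at room temperature.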

[10] = p53 small molecule agonists, cell-based qHTS assay (AID 1963582; active = well fitted activation curve with a large enough effect in the signal ratio in the repeat runs, not every such curve was filed as active; the % refers to the signal ratio)
Summary of the method: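 p53RE-bla reporter cells, compounds added in DMSO after 5 h plating, incubated 16 h at 37 C. Beta-lactamase read via 2 h room-temperature LiveBLAzer B/G FRET substrate, fluorescence intensity.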

[11] = target: 5-hydroxytryptamine receptor 2A (Homo sapiens) (UniProt P28223); assay: 5-hydroxytryptamine receptor 2A (HTR2A) small molecule antagonists, cell-based qHTS assay (AID 1963586); note: nearly all actives have a fitted effect of over 45% in size; note: potency is the fitted concentration of half-maximal effect
Summary of the method: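 Antagonist-mode intracellular calcium assay: DOI (4 nM) added after 5 min compound pre-incubation at room temperature to dye-loaded HTR2A-CHO cells. Fluorescence followed for 3 min, sampled every second.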

[12] = target: 5-hydroxytryptamine receptor 2A (Homo sapiens) (UniProt P28223); assay: 5-hydroxytryptamine receptor 2A (HTR2A) small molecule agonists, cell-based qHTS assay (AID 1963587); note: nearly all actives have a fitted effect of over 30% in size
Summary of the method: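 Kinetic calcium-flux fluorescence (2 min, 1 sec intervals) after compound addition in agonist mode. HTR2A-CHO cells were cultured 18 h, then dye-loaded 1 h at 37 C.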

[13] = target: Muscarinic acetylcholine receptor M1 (Homo sapiens) (UniProt P11229); assay: Cholinergic receptor muscarinic 1 (CHRM1) small molecule antagonists, cell-based qHTS assay (AID 1963588); note: nearly all actives have a fitted effect of over 40% in size
Summary of the method: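 CHRM1-CHO calcium-flux assay, antagonist mode. Cells were seeded 18 h, dye-loaded 1 h at 37 C and given compound for 5 min at RT, then acetylcholine was added at 50nM. FDSS fluorescence was read 3 min; 15 concentrations, three runs.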

[14] = target: Muscarinic acetylcholine receptor M1 (Homo sapiens) (UniProt P11229); assay: Cholinergic receptor muscarinic 1 (CHRM1) small molecule agonists, cell-based qHTS assay (AID 1963589); note: nearly all actives have a fitted effect of over 35% in size
Summary of the method: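 CHO cells stably expressing human CHRM1 were loaded with calcium dye for 1 h at 37 C, then compound was added in agonist mode. Intracellular calcium fluorescence was followed kinetically at 1 s intervals. Fifteen concentrations were tested in three independent runs.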

[15] = target: Beta-2 adrenergic receptor (Homo sapiens) (UniProt P07550); assay: Adrenergic beta2 receptor (ADRB2) small molecule antagonists, cell-based qHTS assay (AID 1963592); note: series mostly up to about 92 µM; nearly all actives have a fitted effect of over 50% in size
Summary of the method: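 Cells (CHO, stable ADRB2 overexpression) incubated 18-20hr at 37C; compounds added from DMSO; agonist mix (1nM isoproterenol, 100uM IBMX, 25uM Ro-20-1724) added; 0.5hr RT; d2-cAMP and anti-cAMP-cryptate added; 1hr RT; 665/615 nm read.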

[16] = target: D(2) dopamine receptor (Homo sapiens) (UniProt P14416); assay: Dopamine D2 receptor (DRD2) small molecule agonists, cell-based qHTS assay (AID 1963594); note: nearly all actives have a fitted effect of over 35% in size
Summary of the method: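 cAMP accumulation in DRD2-HEK293 cells measured by HTRF after 1 h detection; compounds added 10 min before NKH477 (200nM […]) forskolin-analogue stimulation, 30 min at room temperature, with Ro20-1724 present at 0.1 mM final.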

[17] = target: D(2) dopamine receptor (Homo sapiens) (UniProt P14416); assay: Dopamine D2 receptor (DRD2) small molecule antagonists, cell-based qHTS assay (AID 1963595; active = well fitted inhibition curve with a large enough effect in the signal ratio in the repeat runs, with a control signal flat; the % refers to the signal ratio)
Summary of the method: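 Cells were plated and grown for 24 h at 37 °C. Ro20-1724 (0.1 mM final) went in first, then compound for 10 min. NKH477 (200 nM) with quinpirole (12 nM) followed for 30 min at RT, then HTRF detection reagents for 1 h.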

[18] = cAMP Responsive Elements (CRE) small molecule agonists, cell-based qHTS assay (AID 1963590)
Summary of the method: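 CRE-bla HEK 293T cells, 2,000/well in DMEM with 10% dialyzed FBS and 25 mM HEPES, pre-incubated 18 h at 37 C, then exposed to compound 3 h at 37 C. Beta-lactamase reporter read with LiveBLAzer B/G FRET substrate after 2 h at room temperature.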

[19] = cAMP Responsive Elements (CRE) small molecule antagonists, cell-based qHTS assay (AID 1963591; active = well fitted inhibition curve with a large enough effect in the signal ratio in the repeat runs, not every such curve was filed as active; the % refers to the signal ratio)
Summary of the method: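 CRE-bla HEK293T cells plated 18 h, then given compound plus NKH477 at 0.25 uM final for 3 h at 37C. Beta-lactamase reporter read with LiveBLAzer B/G FRET substrate after 2 h at room temperature.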

[20] = target: Beta-2 adrenergic receptor (Homo sapiens) (UniProt P07550); assay: Adrenergic beta2 receptor (ADRB2) small molecule agonists, cell-based qHTS assay (AID 1963593);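 note: CHO cells stably overexpressing human ADRB2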
Summary of the method: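 CHO cells stably over-expressing ADRB2 were plated overnight at 37C, then dosed with compounds plus a stimulation mix containing 100uM IBMX and 25uM Ro-20-1724 for 0.5hr at room temperature. cAMP was measured by HTRF competition, 1hr.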

5-hydroxytryptamine receptor 2A (Homo sapiens), sequence (P28223 whole entry, looked up): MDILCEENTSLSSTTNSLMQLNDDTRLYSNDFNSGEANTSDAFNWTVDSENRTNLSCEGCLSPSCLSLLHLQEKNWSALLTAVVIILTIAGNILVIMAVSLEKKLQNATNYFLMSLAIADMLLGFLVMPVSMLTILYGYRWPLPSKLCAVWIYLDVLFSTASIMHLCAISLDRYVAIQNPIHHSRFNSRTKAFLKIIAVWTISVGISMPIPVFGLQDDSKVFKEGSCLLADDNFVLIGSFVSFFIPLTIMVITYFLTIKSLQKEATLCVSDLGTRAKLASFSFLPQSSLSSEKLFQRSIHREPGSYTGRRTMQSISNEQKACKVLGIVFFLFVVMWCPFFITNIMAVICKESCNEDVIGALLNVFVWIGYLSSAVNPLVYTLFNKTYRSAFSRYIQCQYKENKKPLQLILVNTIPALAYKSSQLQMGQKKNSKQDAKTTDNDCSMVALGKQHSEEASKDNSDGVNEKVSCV
KiSS-1 receptor (Homo sapiens), sequence (Q969F8 whole entry, looked up): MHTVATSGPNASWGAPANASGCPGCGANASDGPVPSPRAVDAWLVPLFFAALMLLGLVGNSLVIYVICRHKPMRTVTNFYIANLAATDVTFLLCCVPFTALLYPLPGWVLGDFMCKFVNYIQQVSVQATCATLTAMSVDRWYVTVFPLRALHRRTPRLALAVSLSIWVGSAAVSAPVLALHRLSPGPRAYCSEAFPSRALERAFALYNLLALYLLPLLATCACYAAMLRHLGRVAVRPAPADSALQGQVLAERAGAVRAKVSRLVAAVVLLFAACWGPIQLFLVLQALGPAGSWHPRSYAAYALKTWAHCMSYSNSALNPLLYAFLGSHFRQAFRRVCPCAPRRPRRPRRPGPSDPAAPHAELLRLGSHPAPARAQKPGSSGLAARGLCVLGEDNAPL
Muscarinic acetylcholine receptor M1 (Homo sapiens), sequence (P11229 whole entry, looked up): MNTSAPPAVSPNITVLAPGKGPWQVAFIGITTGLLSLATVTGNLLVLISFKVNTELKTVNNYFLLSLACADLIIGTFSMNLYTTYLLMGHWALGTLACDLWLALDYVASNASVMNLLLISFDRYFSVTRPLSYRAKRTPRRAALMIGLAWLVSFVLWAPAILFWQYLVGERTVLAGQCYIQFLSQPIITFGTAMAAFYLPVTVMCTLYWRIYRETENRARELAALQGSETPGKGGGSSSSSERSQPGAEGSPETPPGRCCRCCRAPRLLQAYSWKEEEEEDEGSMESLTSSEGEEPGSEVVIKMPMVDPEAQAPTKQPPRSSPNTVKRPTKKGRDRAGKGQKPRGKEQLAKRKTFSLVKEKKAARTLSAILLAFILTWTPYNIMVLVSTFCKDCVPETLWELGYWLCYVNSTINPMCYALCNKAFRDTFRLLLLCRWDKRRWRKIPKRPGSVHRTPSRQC
Beta-2 adrenergic receptor (Homo sapiens), sequence (P07550 whole entry, looked up): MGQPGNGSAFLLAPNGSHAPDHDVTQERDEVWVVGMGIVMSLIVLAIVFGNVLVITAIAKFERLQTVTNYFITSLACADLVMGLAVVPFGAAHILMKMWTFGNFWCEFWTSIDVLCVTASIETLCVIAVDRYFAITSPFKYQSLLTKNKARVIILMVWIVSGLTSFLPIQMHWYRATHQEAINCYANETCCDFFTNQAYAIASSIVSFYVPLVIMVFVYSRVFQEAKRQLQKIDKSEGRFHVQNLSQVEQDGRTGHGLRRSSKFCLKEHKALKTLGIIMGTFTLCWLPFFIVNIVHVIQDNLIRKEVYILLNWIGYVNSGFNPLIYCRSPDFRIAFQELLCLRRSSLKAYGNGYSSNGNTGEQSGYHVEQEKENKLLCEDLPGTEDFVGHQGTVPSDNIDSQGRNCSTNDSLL
D(2) dopamine receptor (Homo sapiens), sequence (P14416 whole entry, looked up): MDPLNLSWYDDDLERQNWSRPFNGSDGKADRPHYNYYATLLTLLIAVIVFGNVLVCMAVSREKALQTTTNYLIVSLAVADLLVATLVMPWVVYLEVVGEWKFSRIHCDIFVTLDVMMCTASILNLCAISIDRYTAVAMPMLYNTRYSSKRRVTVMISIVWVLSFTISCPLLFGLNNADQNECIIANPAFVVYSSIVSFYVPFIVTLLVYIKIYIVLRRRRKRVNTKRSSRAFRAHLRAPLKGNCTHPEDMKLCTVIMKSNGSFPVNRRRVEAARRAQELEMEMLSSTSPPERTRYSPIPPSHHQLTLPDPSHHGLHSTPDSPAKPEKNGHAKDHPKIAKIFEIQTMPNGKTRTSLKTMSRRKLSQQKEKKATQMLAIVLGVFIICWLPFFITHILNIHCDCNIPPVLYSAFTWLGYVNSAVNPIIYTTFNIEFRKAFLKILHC
Gonadotropin-releasing hormone receptor (Homo sapiens), sequence (P30968 whole entry, looked up): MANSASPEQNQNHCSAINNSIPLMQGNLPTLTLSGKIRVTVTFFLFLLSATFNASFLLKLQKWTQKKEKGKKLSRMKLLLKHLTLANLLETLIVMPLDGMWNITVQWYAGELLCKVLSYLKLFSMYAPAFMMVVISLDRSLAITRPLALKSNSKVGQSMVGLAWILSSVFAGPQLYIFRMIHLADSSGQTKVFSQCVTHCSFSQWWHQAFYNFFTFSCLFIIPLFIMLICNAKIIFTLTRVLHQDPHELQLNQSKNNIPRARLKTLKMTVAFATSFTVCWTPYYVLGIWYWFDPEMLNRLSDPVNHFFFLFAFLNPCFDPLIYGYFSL

O=C(OCC(O)CO)c1ccccc1Nc1ccnc2c(C(F)(F)F)cccc12 (stereo unspecified)
Potency [1]: inactive
Potency [2]: inactive
outcome [3]: inactive
outcome [4]: inactive
Potency [5]: inactive
Potency [6]: inactive
Potency [7]: inactive
Potency [8]: inactive
Potency [9]: inactive
Potency [10]: inactive
Potency [11]: inactive
Potency [12]: inactive
Potency [13]: inactive
Potency [14]: inactive
Potency [15]: inactive
Potency [16]: inactive
Potency [17]: inactive

NC(=O)C1(N2CCCCC2)CCN(CCCC(=O)c2ccc(F)cc2)CC1
Potency [1]: inactive
Potency [2]: inactive
outcome [3]: inactive
outcome [4]: inactive
Potency [5]: inactive
Potency [6]: inactive
Potency [7]: inactive
Potency [8]: inactive
Potency [9]: inactive
Potency [10]: inactive
Potency [12]: inactive
Potency [13]: inactive
Potency [14]: inactive
Potency [18]: inactive
Potency [19]: inactive
Potency [15]: inactive
Potency [20]: inactive
Potency [16]: inactive

CC(=O)NC(=O)c1ccccc1O
Potency [1]: inactive
Potency [2]: inactive
outcome [3]: inactive
outcome [4]: inactive
Potency [5]: inactive
Potency [6]: inactive
Potency [7]: inactive
Potency [8]: inactive
Potency [9]: inactive
Potency [10]: inactive
Potency [11]: inactive
Potency [12]: inactive
Potency [13]: inactive
Potency [14]: inactive
Potency [18]: inactive
Potency [19]: inactive
Potency [15]: inactive

O=C(O)/C=C/c1ccc(/C=C/C(=O)O)cc1
Potency [1]: inactive
Potency [2]: inactive
outcome [3]: inactive
outcome [4]: inactive
Potency [5]: inactive
Potency [6]: inactive
Potency [7]: inactive
Potency [8]: inactive
Potency [9]: inactive
Potency [11]: inactive
Potency [12]: inactive
Potency [13]: inactive
Potency [14]: inactive
Potency [19]: inactive
Potency [15]: inactive
Potency [16]: inactive
Potency [17]: inactive

CC(=O)OCC(=O)[C@@]1(OC(C)=O)[C@@H](C)C[C@H]2[C@@H]3C[C@H](F)C4=CC(=O)C=C[C@]4(C)[C@@]3(F)[C@@H](O)C[C@@]21C
Potency [1]: inactive
Potency [2]: inactive
outcome [3]: inactive
outcome [4]: inactive
Potency [5]: inactive
Potency [6]: inactive
Potency [7]: inactive
Potency [8]: inactive
Potency [9]: inactive
Potency [15]: inactive
Potency [20]: inactive
Potency [17]: inactive

CN1CCN(C2=Nc3cc(F)ccc3Cc3ccccc32)CC1
Potency [1]: inactive
Potency [2]: inactive
outcome [3]: inactive
outcome [4]: inactive
Potency [5]: inactive
Potency [6]: inactive
Potency [7]: inactive
Potency [8]: inactive
Potency [10]: inactive
Potency [11]: 23.1 nM (active)
Potency [12]: inactive
Potency [14]: inactive
Potency [18]: inactive
Potency [19]: inactive
Potency [17]: inactive

O=C(O)CC(C(=O)O)S(=O)(=O)O (stereo unspecified)
Potency [1]: inactive
Potency [2]: inactive
outcome [3]: inactive
outcome [4]: inactive
Potency [6]: inactive
Potency [9]: inactive
Potency [10]: inactive
Potency [11]: inactive
Potency [12]: inactive
Potency [13]: inactive
Potency [14]: inactive
Potency [18]: inactive
Potency [19]: inactive
Potency [16]: inactive
Potency [17]: inactive

Oc1ccc(Nc2ccccc2)cc1
Potency [1]: 61.1 µM (active)
Potency [2]: inactive
outcome [3]: inactive
outcome [4]: inactive
Potency [5]: inactive
Potency [6]: inactive
Potency [7]: inactive
Potency [8]: inactive
Potency [10]: inactive
Potency [11]: inactive
Potency [12]: inactive
Potency [13]: inactive
Potency [14]: inactive
Potency [18]: inactive
Potency [16]: inactive
Potency [17]: inactive

NC1[C@H]2CN(c3nc4c(cc3F)c(=O)c(C(=O)O)cn4-c3ccc(F)cc3F)C[C@@H]12 (stereo partly specified)
Potency [1]: inactive
Potency [2]: inactive
outcome [3]: inactive
outcome [4]: inactive
Potency [5]: inactive
Potency [6]: inactive
Potency [7]: inactive
Potency [9]: inactive
Potency [16]: inactive
